Several values for one entry are separate records, joined by “and”; a condition that tells them apart may be missing. Equal values may be shown once. About 2,000 (36%) of roughly 5,500 compounds were called active. About 18% were inconclusive and are not listed. Rule as the data show it: active = normalized growth mostly below about 0.91 (no sharp cut-off); inconclusive = no clear call, values can overlap the other calls; inactive = mostly above about 0.92. This is one part of the list.
Test: chemical genetic growth profiling, strain panel (AID 1159580);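 also: tested at 20 µM; growth read once vehicle control cultures reached saturation at 30 °C; 1 = growth at the plate median or of vehicle wells; lower values mean less growth of the strain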
Settings: S. cerevisiae deletion strains, growth OD

Measured: normalized growth

NC(Cc1ccc(Cl)cc1)C(=O)O (stereo not drawn)
inactive: locus YAL013W, strain DEP1, hits give low values 1 | locus YAL021C, strain ccr4, hits give low values 0.989 | locus YAL026C, strain drs2, hits give low values 1.01 | locus YAL030W, strain snc1, hits give low values 0.993 | locus YAL040C, strain CLN3, hits give low values 1 | locus YBL061C, strain skt5, hits give low values 0.999 | locus YBR009C, strain hhf1, hits give low values 0.993 | locus YBR021W, strain FUR4, hits give low values 1.01 | locus YBR023C, strain chs3, hits give low values 0.991 | locus YBR171W, strain sec66, hits give low values 1.01 | locus YBR229C, strain ROT2, hits give low values 0.96 | locus YBR231C, strain swc5, hits give low values 0.997 | locus YBR279W, strain paf1, hits give low values 0.988 | locus YCL011C, strain gbp2, hits give low values 1 | locus YCL016C, strain dcc1, hits give low values 0.989 | locus YCL029C, strain bik1, hits give low values 0.994 | locus YCL061C, strain MRC1, hits give low values 1.01 | locus YCL069W, strain vba3, hits give low values 1 | locus YCR088W, strain abp1, hits give low values 0.999 | locus YDL005C, strain med2, hits give low values 0.989 | locus YDL035C, strain GPR1, hits give low values 0.999 | locus YDL040C, strain nat1, hits give low values 0.996 | locus YDL074C, strain BRE1, hits give low values 0.997 | locus YDL101C, strain DUN1, hits give low values 0.983 | locus YDL134C, strain PPH21, hits give low values 0.952 | locus YDL185W, strain tfp1, hits give low values 0.986 | locus YDL192W, strain arf1, hits give low values 1 | locus YDR001C, strain nth1, hits give low values 1.01 | locus YDR069C, strain doa4, hits give low values 0.988 | locus YDR101C, strain arx1, hits give low values 1.01 | locus YDR137W, strain rgp1, hits give low values 0.998 | locus YDR150W, strain NUM1, hits give low values 0.974 | locus YDR159W, strain sac3, hits give low values 0.976 | locus YDR162C, strain NBP2, hits give low values 1.01 | locus YDR195W, strain ref2 0.971 | locus YDR297W, strain sur2, hits give low values 0.992 | locus YDR318W, strain mcm21, hits give low values 0.987 | locus YDR334W, strain swr1, hits give low values 1.02 | locus YDR335W, strain msn5, hits give low values 1 | locus YDR388W, hits give low values 0.996 | locus YDR392W, strain spt3, hits give low values 0.936 | locus YDR502C, strain sam2, hits give low values 1 | locus YEL003W, strain gim4, hits give low values 1 | locus YEL037C, strain rad23, hits give low values 1.02 | locus YEL061C, strain CIN8 (second series), hits give low values 1.01 | locus YEL061C, strain CIN8, hits give low values 0.99 | locus YER015W, strain faa2, hits give low values 1 | locus YER016W, strain bim1, hits give low values 0.992 | locus YER110C, hits give low values 0.982 | locus YER111C, strain swi4, hits give low values 1.01 | locus YER155C, strain BEM2 (second series), hits give low values 0.975 | locus YER155C, strain BEM2, hits give low values 1.01 | locus YER167W, strain BCK2, hits give low values 0.999 | locus YFR010W, strain ubp6, hits give low values 1.03 | locus YGL078C, strain dbp3, hits give low values 0.988 | locus YGL086W, strain mad1, hits give low values 1.01 | locus YGL167C, strain pmr1, hits give low values 0.997 | locus YGL173C, strain kem1, hits give low values 1 | locus YGL227W, strain vid30, hits give low values 0.999 | locus YGL240W, strain doc1, hits give low values 0.972 | locus YGL248W, strain PDE1, hits give low values 0.987 | locus YGL253W, strain hxk2, hits give low values 1.01 | locus YGR078C, strain PAC10, hits give low values 0.991 and 1 | locus YGR135W, strain pre9, hits give low values 1 | locus YGR229C, strain SMI1, hits give low values 0.993 | locus YGR252W, strain gcn5, hits give low values 0.989 | locus YHR013C, strain ard1, hits give low values 0.994 | locus YHR027C, strain rpn1, hits give low values 0.992 | locus YHR030C, strain SLT2, hits give low values 0.986 and 0.959 | locus YHR079C, strain IRE1 (second series), hits give low values 0.991 | locus YHR079C, strain IRE1, hits give low values 0.986 | locus YHR094C, strain hxt1, hits give low values 0.994 | locus YHR129C, strain ARP1, hits give low values 0.985 | locus YHR142W, strain chs7, hits give low values 1.03 | locus YHR200W, strain rpn10, hits give low values 1 | locus YIL066C, strain RNR3, hits give low values 0.982 | locus YIL073C, strain SPO22, hits give low values 1.02 | locus YIL125W, strain kgd1, hits give low values 0.998 | locus YIR030C, strain dcg1, hits give low values 1 | locus YJL092W, strain hpr5, hits give low values 1.01 | locus YJL095W, strain BCK1 (second series), hits give low values 0.99 | locus YJL095W, strain BCK1, hits give low values 1.02 and 0.993 | locus YJL115W, strain asf1, hits give low values 0.994 | locus YJL129C, strain trk1, hits give low values 1.02 | locus YJL134W, strain LCB3, hits give low values 0.99 | locus YJL154C, strain vps35, hits give low values 1.01 | locus YJL164C, strain tpk1, hits give low values 0.992 | locus YJL166W, strain qcr8, hits give low values 0.991 | locus YJL168C, strain set2, hits give low values 0.994 | locus YJL187C, strain SWE1 (second series), hits give low values 0.975 | locus YJL187C, strain SWE1, hits give low values 0.993 | locus YJR043C, strain POL32, hits give low values 1.01 | locus YJR066W, strain TOR1, hits give low values 0.902

— PubChem BioAssay AID1159580 (chemical genetic matrix, 2015)
